About 79,000 compounds went through this panel and 15% of them were active in at least one assay; those are over-represented in the sample as a whole. A number with no mark means an inactive call. Activity calls are given as the source filed them. Cut-off read from the data, not from the text of the source: active = growth inhibition above about 70%; inactive = the rest.

Experiment [1] can be described thus: NCI Yeast Anticancer Drug Screen. Data for the rad50 strain (AID 155).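 Note: 0% = growth of vehicle-only cultures of the same strain.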 To be noted: S. cerevisiae rad50 strain growth inhibition, active compounds read high. Summed up:
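Relative growth inhibition (compound vs vehicle) was measured in yeast with a defined repair-gene alteration.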

Experiment [2] can be described thus: NCI Yeast Anticancer Drug Screen. Data for the mec2-1 strain (AID 157). As to conditions: S. cerevisiae mec2-1 strain, active compounds read high. Summed up:
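Cells of the genetically defined mec2-1 yeast strain are incubated with test compound. Inhibition of growth is calculated against vehicle-treated controls.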

Experiment [3] is described as follows: NCI Yeast Anticancer Drug Screen. Data for the sgs1 mgt1 strain (AID 161).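 Note: 0% = growth of cultures given vehicle only.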 As to conditions: S. cerevisiae sgs1 mgt1 strain, active compounds read high. Summed up: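 Mutant yeast exposed to compound; growth scored against vehicle-only wells.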
Experiment [4] can be described thus: NCI Yeast Anticancer Drug Screen. Data for the cln2 rad14 strain (AID 165).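 Note: 0% = growth equal to vehicle treated cultures.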 To be noted: S. cerevisiae cln2 rad14 strain, active compounds read high. Summed up: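 The screen exposed genetically defined yeast (cln2 rad14) to test compounds and scored growth inhibition relative to vehicle-treated controls.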
Experiment [5] can be described thus: NCI Yeast Anticancer Drug Screen. Data for the bub3 strain (AID 167). To be noted: S. cerevisiae bub3 mutant strain, active compounds read high. Summed up:
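Screening used yeast with an engineered genetic alteration affecting cell cycle control. Compound-exposed cultures were compared with vehicle cultures, and reduced growth was taken as inhibition.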

Experiment [6] is described as follows: NCI Yeast Anticancer Drug Screen. Data for the mlh1 rad18 strain (AID 175). To be noted: S. cerevisiae mlh1 rad18 strain growth inhibition, active compounds read high. Summed up: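 Compound-treated yeast growth, normalised to vehicle controls. Strain bears defined DNA repair mutations.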
The mark [7] stands for this setting: at 5.0 µM (retest, dose inferred, filed as 0.5).
Setting [8] is: at 50.0 µM (retest, dose inferred, filed as 5.0).

On to `O=C(c1ccccc1)c1ccc(O)c2ncccc12`, for which the growth inhibition in experiment [1] (setting [7]) was 23%; in experiment [1] (setting [8]), 99% (active); in experiment [1] (at 50.0 µM), 98.6% (active); in experiment [2] (setting [7]), -11%; in experiment [2] (setting [8]), 99% (active); in experiment [2] (at 50.0 µM) it was 97.8% (active). The growth inhibition in experiment [3] (setting [7]) is 10%; in experiment [3] (setting [8]) it was 99% (active); in experiment [3] (at 50.0 µM) it was 99% (active); in experiment [4] (setting [7]), -8%; in experiment [4] (setting [8]), 99% (active); in experiment [4] (at 50.0 µM), 98% (active). Besides, the growth inhibition is 5% in experiment [5] (setting [7]); 99% (active) in experiment [5] (setting [8]); 98.5% (active) in experiment [5] (at 50.0 µM); 17% in experiment [6] (setting [7]); 98% (active) in experiment [6] (setting [8]); 98.3% (active) in experiment [6] (at 50.0 µM).

Consider `CC1=C(Cl)C[C@@H](/C(C)=C\Cl)O[C@@]1(O)C(Br)Br`, for which the growth inhibition is 31% in experiment [1] (setting [7]); 92% (active) in experiment [1] (setting [8]); 91.8% (active) in experiment [1] (at 50.0 µM); 24% in experiment [2] (setting [7]); 94% (active) in experiment [2] (setting [8]); 93.4% (active) in experiment [2] (at 50.0 µM). Also, the growth inhibition in experiment [3] (setting [7]) is 40%; in experiment [3] (setting [8]), 93% (active); in experiment [3] (at 50.0 µM) it was 93.5% (active); in experiment [4] (setting [7]), 20%; in experiment [4] (setting [8]) it was 90% (active); in experiment [4] (at 50.0 µM) it was 91.2% (active). In addition, the growth inhibition in experiment [5] (setting [7]) was 40%; in experiment [5] (setting [8]), 91% (active); in experiment [5] (at 50.0 µM), 92.3% (active); in experiment [6] (setting [7]), 65%; in experiment [6] (setting [8]) it was 92% (active); in experiment [6] (at 50.0 µM) it was 15.1%.

In the case of `O=C1C=CC(=O)N1c1ccc(O)cc1`, the growth inhibition in experiment [1] (setting [7]) is 15%; in experiment [1] (setting [8]), 94% (active); in experiment [1] (at 50.0 µM), 96.3% (active); in experiment [2] (setting [7]), 23%; in experiment [2] (setting [8]), 98% (active); in experiment [2] (at 50.0 µM), 98.4% (active). The growth inhibition in experiment [3] (setting [7]) is 18%; in experiment [3] (setting [8]), 86% (active); in experiment [3] (at 50.0 µM) it was 94.1% (active); in experiment [4] (setting [7]) it was -1%; in experiment [4] (setting [8]), 98% (active); in experiment [4] (at 50.0 µM) it was 98.3% (active). Further, the growth inhibition in experiment [5] (setting [7]) is 4%; in experiment [5] (setting [8]) it was 97% (active); in experiment [5] (at 50.0 µM) it was 96.8% (active); in experiment [6] (setting [7]) it was 11%; in experiment [6] (setting [8]), 98% (active); in experiment [6] (at 50.0 µM) it was 91.8% (active).

As to `O=C(c1ccccc1)C(Br)C(Br)c1ccccc1` (configuration not stated), the growth inhibition in experiment [1] (setting [7]) is 31%; in experiment [1] (setting [8]) it was 96% (active); in experiment [1] (at 50.0 µM), 97.7% (active); in experiment [2] (setting [7]), 27%; in experiment [2] (setting [8]), 98% (active); in experiment [2] (at 50.0 µM) it was 98.8% (active). Moreover, the growth inhibition in experiment [3] (setting [7]) is 38%; in experiment [3] (setting [8]), 97% (active); in experiment [3] (at 50.0 µM), 43.2%; in experiment [4] (setting [7]), 18%; in experiment [4] (setting [8]), 84% (active); in experiment [4] (at 50.0 µM) it was 39.8%. In addition, the growth inhibition in experiment [5] (setting [7]) was 22%; in experiment [5] (setting [8]) it was 97% (active); in experiment [5] (at 50.0 µM), 98.8% (active); in experiment [6] (setting [7]), 43%; in experiment [6] (setting [8]) it was 95% (active); in experiment [6] (at 50.0 µM) it was 97.2% (active).

As for `CC1=CC[C@@H]2[C@@H](CC[C@@]2(C)O)C(C)(C)[C@H]1CC[C@@H]1[C@@]2(C)CCC(=O)C(C)(C)O[C@@H]2CC[C@]1(C)O`, the growth inhibition was 20% in experiment [1] (setting [7]); 57% in experiment [1] (setting [8]); 74.8% (active) in experiment [1] (at 50.0 µM); 13% in experiment [2] (setting [7]); 37% in experiment [2] (setting [8]); 62.9% in experiment [2] (at 50.0 µM). Also, the growth inhibition is -1% in experiment [3] (setting [7]); 78% (active) in experiment [3] (setting [8]); 72.2% (active) in experiment [3] (at 50.0 µM); 16% in experiment [4] (setting [7]); 70% (active) in experiment [4] (setting [8]); 55.2% in experiment [4] (at 50.0 µM). Further, the growth inhibition in experiment [5] (setting [7]) is 10%; in experiment [5] (setting [8]) it was 73% (active); in experiment [5] (at 50.0 µM), 62.1%; in experiment [6] (setting [7]), 25%; in experiment [6] (setting [8]), 62%; in experiment [6] (at 50.0 µM), 22.9%.

On to `N#CCc1cccc2ccccc12`, for which the growth inhibition is 3% in experiment [1] (setting [7]); 6% in experiment [1] (setting [8]); 13.7% in experiment [1] (at 50.0 µM); 1% in experiment [2] (setting [7]); 10% in experiment [2] (setting [8]); -16.8% in experiment [2] (at 50.0 µM). Moreover, the growth inhibition in experiment [3] (setting [7]) was 0%; in experiment [3] (setting [8]) it was 4%; in experiment [3] (at 50.0 µM), -14.2%; in experiment [4] (setting [7]), -2%; in experiment [4] (setting [8]), 3%; in experiment [4] (at 50.0 µM) it was -17.1%. Also, the growth inhibition was 0% in experiment [5] (setting [7]); -4% in experiment [5] (setting [8]); -9.9% in experiment [5] (at 50.0 µM); 5% in experiment [6] (setting [7]); 10% in experiment [6] (setting [8]); 5% in experiment [6] (at 50.0 µM).

Take `CCCCCCN(CCCCCC)CCCNc1nccc2ccccc12`: the growth inhibition is 4% in experiment [1] (setting [7]); 62% in experiment [1] (setting [8]); 78.5% (active) in experiment [1] (at 50.0 µM); -4% in experiment [2] (setting [7]); 14% in experiment [2] (setting [8]); 36.5% in experiment [2] (at 50.0 µM). Further, the growth inhibition is 2% in experiment [3] (setting [7]); 88% (active) in experiment [3] (setting [8]); 56.9% in experiment [3] (at 50.0 µM); -4% in experiment [4] (setting [7]); 13% in experiment [4] (setting [8]); 56.5% in experiment [4] (at 50.0 µM). Moreover, the growth inhibition in experiment [5] (setting [7]) was 5%; in experiment [5] (setting [8]), 72% (active); in experiment [5] (at 50.0 µM), 84% (active); in experiment [6] (setting [7]), 10%; in experiment [6] (setting [8]), 64%; in experiment [6] (at 50.0 µM) it was 77% (active).

On to `O=C1/C(=C/c2ccccn2)CCc2ccccc21`, for which the growth inhibition in experiment [1] (setting [7]) is 30%; in experiment [1] (setting [8]), 94% (active); in experiment [1] (at 50.0 µM), 84.7% (active); in experiment [2] (setting [7]), 17%; in experiment [2] (setting [8]), 95% (active); in experiment [2] (at 50.0 µM), 89.5% (active). For the same compound, the growth inhibition in experiment [3] (setting [7]) was 11%; in experiment [3] (setting [8]), 85% (active); in experiment [3] (at 50.0 µM), 83.4% (active); in experiment [4] (setting [7]) it was 32%; in experiment [4] (setting [8]) it was 92% (active); in experiment [4] (at 50.0 µM), 46.2%. Moreover, the growth inhibition in experiment [5] (setting [7]) is -8%; in experiment [5] (setting [8]), 98% (active); in experiment [5] (at 50.0 µM), 89.4% (active); in experiment [6] (setting [7]) it was -15%; in experiment [6] (setting [8]), 97% (active); in experiment [6] (at 50.0 µM), 84.2% (active).

Turning to `CC[n+]1ccc(Nc2ccc(NC(=O)c3ccc(Nc4cc[n+](CC)c5ccc([N+](=O)[O-])cc45)cc3)cc2)cc1`, the growth inhibition in experiment [1] (setting [7]) is 84% (active); in experiment [1] (setting [8]), 97% (active); in experiment [1] (at 50.0 µM) it was 99% (active); in experiment [2] (setting [7]), 14%; in experiment [2] (setting [8]) it was 97% (active); in experiment [2] (at 50.0 µM), 99% (active). The growth inhibition was 84% (active) in experiment [3] (setting [7]); 98% (active) in experiment [3] (setting [8]); 99.5% (active) in experiment [3] (at 50.0 µM); 72% (active) in experiment [4] (setting [7]); 96% (active) in experiment [4] (setting [8]); 97% (active) in experiment [4] (at 50.0 µM). Also, the growth inhibition in experiment [5] (setting [7]) is 72% (active); in experiment [5] (setting [8]), 97% (active); in experiment [5] (at 50.0 µM), 99.1% (active); in experiment [6] (setting [7]), 82% (active); in experiment [6] (setting [8]), 97% (active); in experiment [6] (at 50.0 µM) it was 97.8% (active).

The values above are taken from PubChem BioAssay (NCI).
